Laboratory results: PubChem BioAssay AID1578 (Sanford-Burnham Center for Chemical Genomics, 2009)
Screen size: about 290,000 compounds; about 3,000 (1%) were called active. Cut-off read from the data, not from the text of the source: active = inhibition mostly above about 36% (no sharp cut-off); inactive = mostly below about 34%. The list comes from a sample in which actives are over-represented; it also holds similar structures and randomly drawn compounds.

assay: inhibition of NOD1-driven NF-kB reporter – cell-based, luminescence, uHTS, primary screen (AID 1578); details: NOD1-driven NF-kB luciferase reporter cells, at 4 µM, hits give high values;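 note: HEK-293T reporter cells stimulated with the NOD1 agonist gamma-tri-DAP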

| SMILES | inhibition |
| --- | --- |
| Cc1ccc2[nH]c3c(c2c1)CCCC3C(N)=O (stereo unspecified) | -44.3% (inactive) |
| Cc1ccccc1CSCCNC(=O)CCSc1ccccc1 | 71.3% (active) |
| Cc1ccc(N=Nc2c(N)[nH]n3c(=O)cc(C)nc23)cc1 | -20.5% (inactive) |
| Cc1cc(C(=O)CSc2nnnn2-c2ccccc2)c(C)n1CCc1ccccc1 | -52.2% (inactive) |
| Nc1ccc(-c2cc3ccccc3oc2=O)cc1 | 63.5% (active) |
| Cn1ncc2c(NNC(=O)c3ccc(O)cc3)ncnc21 | -28% (inactive) |
| Cc1nc(N2CCN(c3ccccn3)CC2)c2c(C)c(C(=O)Nc3ccc(Cl)cc3)sc2n1 | -14% (inactive) |
| CSc1nnc(CNS(=O)(=O)c2ccc(Cl)cc2)n1C | -7.4% (inactive) |
| COc1ccc(/C=C2/Sc3ccc(C(=O)NCCCN4CCOCC4)cc3NC2=O)cc1OC | 29.5% (inactive) |
| O=[N+]([O-])c1ccc(O)c(-c2nc(-c3ccccc3)c(-c3cccs3)[nH]2)c1 | 80.7% (active) |
| CCCc1cc(=O)[nH]c(SCC(=O)NCCC2=CCCCC2)n1 | -16.8% (inactive) |
| CCN1CCN(C(=O)COCc2cc(-c3ccc4c(c3)OCO4)on2)CC1 | -17.7% (inactive) |
| CCCC(=O)NCC(c1cccs1)S(=O)(=O)c1ccc(Cl)cc1 (stereo unspecified) | -18% (inactive) |
| CCOC(=O)N1CCC(NC(=O)c2ccc3c(c2)N=C(CC)c2ccccc2S3)CC1 | 20.2% (inactive) |
| Cn1c(=O)n(C)c2cc(/C=N/NC(=O)c3ccc(Cl)cc3)ccc21 | -11.1% (inactive) |
| Cc1ccc(CNC(=O)CCSCc2ccccc2C)cc1 | -14.9% (inactive) |
| Cc1cccc(C(=O)NC(=S)NCc2cccnc2)c1 | -31.1% (inactive) |
| CCOc1ccc(N(C(=O)/C=C/C(=O)Nc2cc(C)on2)C(C(=O)NC2CCCC2)c2ccccc2C)cc1 (stereo unspecified) | 52.5% (inactive) |
| c1ccc(C2=NN(c3ccccc3)C(c3ccco3)C2)cc1 (stereo unspecified) | 54.1% (active) |
| CN(Cc1ccccc1)S(=O)(=O)c1ccc(Cl)c(C(=O)NCc2ccc3c(c2)OCO3)c1 | -8.3% (inactive) |
| O=C(CN1CCN(c2ccccc2)CC1)Nc1ccc(Oc2ccccc2)cc1 | -2.2% (inactive) |
| COc1ccc(N2CCN(C(c3ccccc3OC)c3nnnn3C3CCCC3)CC2)cc1 (stereo unspecified) | -19.3% (inactive) |
| CC(C)NC(=O)CCCc1c[nH]c2ccccc12 | -33% (inactive) |
| O=[N+]([O-])c1cc(CN2CCOCC2)c2cccnc2c1O | 51.3% (active) |
| O=C(CSCC(=O)NC1CC1)Nc1ccc2ccccc2c1 | -5.8% (inactive) |
| C=CCN1C(=O)N/C(=C/c2ccc(C)o2)C1=O | -35.1% (inactive) |
